# In the library only some 10% were active in any assay of this set; here they are far more common.
# G9a inh – blocks human histone lysine methyltransferase G9a; G9a H3K9 monomethylation, AlphaScreen, 2 h; hit rate 8.8% among 350,000; Q96KQ7; AID 504332; Potency, µM (highest dose often 102 µM), inactives show top-dose activity, negative = inhibition, actives largely listed as inhibitors; note: % is set by controls: 0 for no effect and ±100 for the full control effect; nearly all actives have a fitted effect of over 75% in size
#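 G9a (20 nM) was preincubated 15 min with compound, then reacted 2 h at room temperature with 500 nM biotin-H3K9 peptide and 20 µM SAM. Monomethyl-H3K9 detected by AlphaScreen using anti-H3K9me1 antibody.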
# GLS inhibitor – inhibitors of human glutaminase (GLS); O94925; GLS enzymatic activity, qHTS titration; Potency, µM (highest dose often 45.5 µM), for the others: at the highest dose activity change, negative = inhibition, usual class: inhibitors; hit rate 0.21% among 410,000; note: % is set by controls: 0 for no effect and ±100 for the full control effect
#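 Glutamate formation by hKGA was monitored fluorometrically using coupled glutamate oxidase, HRP and Amplex Red. Substrate was added as 1 mM L-glutamine solution; incubation was 30 min at RT after an initial read.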
# HP1b chromo inh – inhibitors of HP1-beta chromodomain binding to methylated histone tails; P83916; AlphaScreen HP1-beta / biotin-H3K9me3 peptide binding; Potency, µM (top dose mostly 114 µM), without a hit: at the highest dose activity change, negative = inhibition, actives largely listed as inhibitors; hit rate 0.56% among 390,000; AID 540317; note: nearly all actives have a fitted effect of over 70% in size
#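 Compound inhibition of the preformed complex between 50 nM HP1-beta and 50 nM biotinylated H3K9me3 peptide was read by AlphaScreen. Buffer was PBS pH 7.4 with 0.01% Tween-20. Incubations ran 30 min at room temperature, with 10 ug/mL donor/acceptor beads.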
# JMJD2A Tudor – JMJD2A Tudor domain (human) inhibition; O75164; AlphaScreen JMJD2A-Tudor / H3K4me3 peptide binding; Potency, µM (doses to about 114 µM), inactives show at the top dose activity change, negative = inhibition, actives largely listed as inhibitors; hit rate 4.4% among 390,000; note: % is set by controls: 0 for no effect and ±100 for the full control effect; nearly all actives have a fitted effect of over 50% in size
# Target sequence (O75164 whole entry, looked up, the tested form may be a part): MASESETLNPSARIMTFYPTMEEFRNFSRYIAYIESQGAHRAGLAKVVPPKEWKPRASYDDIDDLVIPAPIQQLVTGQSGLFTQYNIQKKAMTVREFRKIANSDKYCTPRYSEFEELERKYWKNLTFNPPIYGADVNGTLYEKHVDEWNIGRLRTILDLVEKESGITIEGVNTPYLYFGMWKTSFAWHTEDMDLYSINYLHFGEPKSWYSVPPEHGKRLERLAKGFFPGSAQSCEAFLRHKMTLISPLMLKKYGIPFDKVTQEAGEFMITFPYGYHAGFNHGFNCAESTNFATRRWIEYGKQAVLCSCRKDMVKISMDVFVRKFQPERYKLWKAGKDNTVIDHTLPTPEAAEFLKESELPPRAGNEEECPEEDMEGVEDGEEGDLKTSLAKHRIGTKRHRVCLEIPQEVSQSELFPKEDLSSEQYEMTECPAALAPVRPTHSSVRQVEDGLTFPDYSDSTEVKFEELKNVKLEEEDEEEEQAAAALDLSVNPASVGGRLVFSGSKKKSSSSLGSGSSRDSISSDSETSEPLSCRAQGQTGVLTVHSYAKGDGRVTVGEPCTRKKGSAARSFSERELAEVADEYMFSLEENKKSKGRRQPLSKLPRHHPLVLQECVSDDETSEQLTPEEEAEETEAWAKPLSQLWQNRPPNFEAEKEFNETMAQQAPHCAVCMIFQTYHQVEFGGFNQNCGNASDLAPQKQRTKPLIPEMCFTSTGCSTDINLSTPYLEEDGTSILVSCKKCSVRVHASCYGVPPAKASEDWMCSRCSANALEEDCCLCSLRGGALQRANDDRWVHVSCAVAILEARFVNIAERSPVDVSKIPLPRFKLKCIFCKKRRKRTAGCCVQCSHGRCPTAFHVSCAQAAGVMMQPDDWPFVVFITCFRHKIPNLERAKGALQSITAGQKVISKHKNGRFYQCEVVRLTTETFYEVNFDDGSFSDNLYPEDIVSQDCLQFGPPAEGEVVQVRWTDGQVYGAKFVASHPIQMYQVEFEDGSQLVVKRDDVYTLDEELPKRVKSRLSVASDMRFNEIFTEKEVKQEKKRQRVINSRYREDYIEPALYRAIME
# BAZ2B inh – inhibitors of human BAZ2B bromodomain; Q9UIF8; AlphaScreen BAZ2B-H3K14Ac peptide displacement; Potency, µM (doses to about 114 µM), inactives show at the highest dose activity change, negative = inhibition, usual class: inhibitors; hit rate 4.4% among 360,000; note: % is set by controls: 0 for no effect and ±100 for the full control effect; nearly all actives have a fitted effect of over 60% in size
#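 Protein-peptide AlphaScreen: BAZ2B 50 nM, b-H3K14Ac 50 nM, 1x PBS pH 7.4 + 0.01% Tween-20. Preincubation 30 min RT; cpd 30 min RT (top 110 uM); beads 20 min RT, light-protected.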
# L3MBTL1 inh – L3MBTL1 (human) inhibition. Potency, µM (series often up to 57.1 µM), for inactives: at the highest dose activity, negative = inhibition, hits mostly inhibitors. hit rate 0.66% among 230,000. Q9Y468. AlphaScreen L3MBTL1–H3K9me1 peptide binding; note: % is set by controls: 0 for no effect and ±100 for the full control effect; nearly all actives have a fitted effect of over 60% in size
#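 L3MBTL1 (50 nM) pre-complexed 30 min with biotinylated H3(1-15)K9me1 peptide (75 nM), then compounds added for 30 min at room temperature; AlphaScreen streptavidin donor/nickel chelate acceptor beads (10 ug/mL final) read after 30 min dark incubation.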
# Numbers without * were called inactive; ? = inconclusive; . = no result given; ! = not active in a repeat; [ ] = dose if it differs, or a comment. Calls come from the whole dose curve; as a rule, active = well fitted curve in the direction sought with a large enough effect; inconclusive = small, poorly fitted or top-dose-only effect, or another doubt; inactive = no such curve, though single readings can be large; an effect the other way counts as inactive or inconclusive. Potency is the fitted concentration of half-maximal effect.
SMILES,G9a inh,GLS inhibitor,HP1b chromo inh,JMJD2A Tudor,BAZ2B inh,L3MBTL1 inh
CC(C)CNC(=O)N1[C@H](c2cccs2)[C@@H](C)C(=O)[C@@H](C)[C@@H]1c1cccs1,-1.9%[59 µM],1.4%,12.8%,-13.6%,7.5%,.
CCCCOC(=O)C(C)c1c(C)[nH]c(=S)[nH]c1=O (stereo unspecified),39.8µM*,4.7%,43.4%,2.5%,-33.4%,-2.1%
O=C(CSc1nnc(-c2ccccn2)o1)Nc1ccccc1C(F)(F)F,70.8µM*,-5.0%,5.4%,-17.8%,50.1µM*,.
CN(C)CCCN(C(=O)c1ccc(C(=O)c2ccccc2)cc1)c1nc2cc3c(cc2s1)OCCO3,.,-0.7%,-5.8%,50.1µM*,31.6µM*,.
COCCc1nn2c(=O)cc(COC(=O)c3ccccc3C)nc2s1,-2.5%[59 µM],-11.5%,27.2%,-21.0%,-14.4%,.
O=C(c1ccc2c(c1)N(Cc1ccccc1)C(=O)c1ccccc1S2(=O)=O)N1CCN(c2ccccn2)CC1,-5.5%[59 µM],3.2%,30.9%,-14.8%,-20.1%,.
CCOC(=O)C1CCN(C(=O)c2c(C)oc3c2C(=O)c2ccccc2C3=O)CC1,50.1µM*,-9.1%,23.7%,-13.8%,-14.7%,-5.5%
Cc1ccc(S(=O)(=O)N2CCN(Cc3ccc4c(c3)OCO4)CC2)cc1,9.9%[59 µM],25.0%,-22.2%,?,-30.1%,.
Sc1oc(-c2ccccc2)cc1C=Nc1ccccc1,0.891µM*,-2.6%,?,20µM*,20µM*,.
CC1CCC2(CC1)NC(=O)N(CC(=O)Nc1nc(-c3ccc(F)cc3)cs1)C2=O (stereo unspecified),50.1µM*,9.0%,11.7%,5.2%,-3.2%,.
CC/C(C)=N\N=C\c1c(O)n(CC)c2cc(C3=NNC(=O)CC3)ccc12,8.91µM*,11.7%,16.5%,-34.4%,-24.5%,1.9%
CN(C)CCOc1ccc(-c2c(-c3ccsc3)sc3ccccc23)cc1,.,9.6%,-37.2%,50.1µM*,.,-22.9%
CC1=C(/C=N/Nc2ccc([N+](=O)[O-])cc2[N+](=O)[O-])C(C)(C)CCC1,20µM*,2.0%,8.91µM*,2.82µM*,3.55µM*,?
COc1ccc(-c2cc(C(=O)Nc3ccn(Cc4ccc(C)cc4)n3)no2)cc1OC,7.4%[59 µM],0.4%,15.0%,-13.7%,0.6%,.
O=C(CSc1nc2ccccc2[nH]1)NCc1ccc2c(c1)OCO2,25.1µM*,1.4%,14.9%,-2.0%,-9.3%,-6.6%
S=c1[nH]cc(-c2ccccc2)[nH]1,-129.7%[59 µM],20.3%,-0.3%,25.1µM*,-8.3%,.
COc1ccc2c(c1)O/C(=C\c1ccco1)C2=O,.,3.2%,?,?,14.1µM*,.
Cc1cc(N(C)N)nc(NC(=O)NS(=O)(=O)c2ccccc2Cl)n1,18.1%,-20.0%,24.5%[57 µM],28.2µM*,28.2µM*,.
CC1CCCCN1S(=O)(=O)c1ccc(C(=O)Nc2nnc(C3=COCCO3)o2)cc1 (stereo unspecified),2.0%,-1.6%,22.8%,-28.5%,89.1µM*,.
CCOC(=O)c1c(NC(=O)c2ccoc2C)sc(C(=O)N(C)C)c1C,31.6µM*,-1.8%,-7.6%,?,8.2%,.
c1ccc(-c2nnc3sc(Cc4cccs4)nn23)cc1,?,-13.6%,1.2%,-25.4%,-23.1%,-11.0%
Cc1ccc(CSc2nnc(SCC(=O)N/N=C/c3c[nH]c4ccccc34)s2)cc1,?,74.9%,-1.7%,?,20µM*,.
COc1ccc(C(=O)C2CCCN(Cc3cn[nH]c3-c3ccccc3)C2)cc1OC (stereo unspecified),-5.8%[0.501 µM],3.8%,26.6%,-18.4%,-1.0%,5.0%
O=C(NCc1ccc(F)cc1)c1ccc(CS(=O)Cc2ccc(Cl)cc2)o1 (stereo unspecified),-26.5%[59 µM],-8.5%,37.6%,-3.3%,-37.2%,.
COCCN1C(=O)c2[nH]nc(-c3ccccc3O)c2C1c1ccc(Cl)c(Cl)c1 (stereo unspecified),7.7%[59 µM],10.6%,38.4%,?,-35.8%,.
SMILES,G9a inh,GLS inhibitor,HP1b chromo inh,JMJD2A Tudor,BAZ2B inh,L3MBTL1 inh
O=C(Cn1c(=O)n(Cc2nc(-c3ccccc3)no2)c(=O)c2cc3c(cc21)OCO3)Nc1ccc(Cl)cc1,-20.8%[59 µM],-9.0%,30.4%,-0.7%,-22.2%,.
O=C(CC(=O)Nc1ccccc1[N+](=O)[O-])Nc1ccccc1[N+](=O)[O-],0.9%,8.5%,12.0%,-23.9%,-15.1%,.
O=C(NN1CCOCC1)c1ccc(Cl)c([N+](=O)[O-])c1,.,9.6%,41.1%,-2.1%,-2.0%,.
S=c1[nH]nc(-c2cccnc2)n1Cc1ccccc1,1.26µM*,-8.4%,11.1%,8.91µM*,-4.9%,4.5%[11.4 µM]
Cc1ccc(S(=O)(=O)N2CCN(c3nc(-c4cccs4)nc4c3ncn4COC(=O)C(C)(C)C)CC2)cc1,.,.,30.0%,-16.3%,.,.
O=S(=O)(N/N=C1/CC(c2ccccc2)Oc2ccccc21)c1ccc(Br)cc1 (stereo unspecified),?,6.0%,6.0%,-35.1%,-14.9%,.
COc1ccc(NC(=O)CSc2nnc(Cc3cccs3)n2-c2ccc(C)cc2)cc1,35.5µM*,-1.0%,-1.9%,?,-7.4%,.
Cc1nnsc1C(=O)NNc1ccc(C(C)(C)C)cc1,1.78µM*,9.7%,11.3%,-21.4%,-14.6%,0.5%
COc1cccc(NC(=O)Nc2ccc3nc(N4CCN(C)CC4)cc(C)c3c2)c1,-43.5%[59 µM],?,13.0%,-27.9%,-26.2%,.
CCCCn1c(SCC(=O)c2ccc(OC)c(OC)c2)nc2cc(S(N)(=O)=O)ccc21,50.1µM*,-6.5%,23.7%,-10.3%,-0.6%,.
COc1ccc(CN(Cc2ccccc2)C(=O)c2ccc(OC)cc2O)cc1,.,.,.,-34.7%,.,.
Fc1ccc(CN2CCCCCCC2)c(F)c1,?,0.7%,?,3.16µM*,50.1µM*,-1.4%
O=C(Cc1ccccc1)Nc1sc2c(c1C(=O)Nc1cccc(Cl)c1)CCCC2,.,.,.,-9.6%,.,.
CN(C)CCN(C(=O)CN1C(=O)c2ccccc2C1=O)c1nc2cc3c(cc2s1)OCO3,?,12.3%,4.7%,-29.4%,89.1µM*,.
Cc1ccc2nc(SCC(=O)c3ccc4c(c3)NC(=O)CO4)[nH]c2c1,.,0.1%,19.7%,-3.6%,-2.6%,3.9%
CCn1c(SCC(N)=O)nnc1-c1ccc2[nH]c(C)c(C)c2c1,-5.7%[59 µM],4.7%,0.3%,-21.6%,-31.4%,-7.3%[11.4 µM]
COc1ccc(Cn2ncc3c4sc(C)cc4n(C)c3c2=O)cc1,.,.,.,-6.8%,.,.
CCN1/C(=C/C(=O)c2ccco2)Sc2ccccc21,?,-0.8%,69.1%,-3.0%,?,28.3%
CSCCOC(=O)C1=C(C)Nc2ccc(C)cc2S1,25.1µM*,8.0%,-66.9%,79.4µM*,44.7µM*,.
CN1COc2ccc3ccccc3c2C1,2.24µM*,6.0%,43.4%,-10.4%,?,.
CCc1nnc(NS(=O)(=O)c2ccc(NC(=S)Nc3ccc(F)cc3)cc2)s1,-8.2%[59 µM],-2.9%,13.5%,-34.0%,1.1%,2.0%
CSc1cccc(NC(=O)CN2CCN(Cc3ccccc3C)S2(=O)=O)c1,4.8%[59 µM],0.4%,27.2%,-6.2%,-16.7%,.
CCN1C(=O)/C(=C\c2ccc3c(c2)OCO3)C(C(=O)OC)=C1C,50.1µM*,3.4%,?,-34.4%[57.1 µM],?,-10.2%

# Compound activity from PubChem.
